Data on nine compounds can be found in PubChem BioAssay (NCI).

About 83,000 compounds went through this panel and 20% of them were active in at least one assay; those are over-represented in the sample as a whole.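 In brief: 96-well plates, 48 h treatment, single concentration, percent growth endpoint.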 Values without a mark were called inactive. Calls of active or inactive are those of the source. How the source made its calls: active means growth percent below 10; inactive means the rest.

Test systems include HCT-15 colon; HT29 colon; SNB-75 CNS; SNB-19 CNS; U251 CNS; PC-3 prostate; SK-MEL-5 melanoma; LOX IMVI melanoma; SK-MEL-28 melanoma; SK-MEL-2 melanoma; EKVX NSCLC; SN12C renal; UO-31 renal; TK-10 renal; ACHN renal; CAKI-1 renal; CCRF-CEM leukemia; MOLT-4 leukemia; A498 renal; UACC-62 melanoma.
Holding throughout (assay): NCI-60 one-dose screen, 48 h (100 = growth as untreated, 0 = no growth, -100 = all killed)
Common to all, as to conditions: 10 µM unless noted

Take `CS(=O)(=O)N1CCN(Cc2cc3nc(-c4cccc5[nH]ncc45)nc(N4CCOCC4)c3s2)CC1` (tested in a mixture with another compound): the growth in the assay on HCT-15 colon was 14.2%; in the assay with HT29 colon it was 9.57% (active); with SNB-75 CNS, -3.36% (active); in the assay on SNB-19 CNS, 28%; with U251 CNS it was 30.5%; with PC-3 prostate it was 6.61% (active). Moreover, the growth in the assay on SK-MEL-5 melanoma is -0.161% (active); in the assay on LOX IMVI melanoma, 18.8%; with SK-MEL-28 melanoma it was 10.6%; with SK-MEL-2 melanoma it was 33.4%; in the assay on EKVX NSCLC it was 16.7%; in the assay on SN12C renal it was 17%. Moreover, the growth in the assay with UO-31 renal is -12.9% (active); in the assay on TK-10 renal, 20.5%; with ACHN renal, 12.2%; with CAKI-1 renal, -1.96% (active); with CCRF-CEM leukemia it was 20.9%; with MOLT-4 leukemia, 8.77% (active).
For `COc1ccc2c(c1)CC[C@@H]1[C@@H]2CC[C@]2(C)[C@@H](O)C(=O)C[C@@H]12`, the growth with HCT-15 colon was 114%; in the assay with HT29 colon, 105%; in the assay on SNB-75 CNS, 97.2%; with SNB-19 CNS, 102%; in the assay on U251 CNS it was 102%; in the assay on PC-3 prostate, 95.1%. Moreover, the growth in the assay with SK-MEL-5 melanoma was 107%; in the assay with LOX IMVI melanoma, 94%; with SK-MEL-28 melanoma it was 113%; in the assay on SK-MEL-2 melanoma, 107%; with EKVX NSCLC it was 102%; with SN12C renal, 96.1%. For the same compound, the growth is 85.2% in the assay with UO-31 renal; 109% in the assay on TK-10 renal; 94.9% with ACHN renal; 97.4% with CAKI-1 renal; 95.7% in the assay on A498 renal; 91.8% in the assay with CCRF-CEM leukemia. Moreover, the growth with MOLT-4 leukemia is 90.8%.
Take `C=C1CCC2C3(C)COC(c4ccccc4)OC3CCC2(C)C1C/C=C1/C(=O)OCC1OC(C)=O` (stereo not given): the growth in the assay with HCT-15 colon was 79.1%; in the assay with HT29 colon, 65.7%; in the assay on SNB-75 CNS it was 75.3%; with SNB-19 CNS it was 95.6%; with U251 CNS, 71.2%; in the assay with PC-3 prostate it was 78.5%. Besides, the growth in the assay on SK-MEL-5 melanoma was 60.7%; in the assay on LOX IMVI melanoma it was 12.3%; in the assay on SK-MEL-2 melanoma, 95.1%; with EKVX NSCLC, 104%; with SN12C renal, 80.6%; in the assay on UO-31 renal, 81.6%. The growth is 56.8% in the assay on TK-10 renal; 92.4% in the assay with ACHN renal; 106% in the assay on CAKI-1 renal; 103% in the assay on A498 renal; 2.16% (active) in the assay with CCRF-CEM leukemia; 77.1% in the assay on MOLT-4 leukemia.
On to `CNNc1ncnc2c1cnn2-c1ccc(S(N)(=O)=O)cc1`, for which the growth was 103% with HCT-15 colon; 95.2% in the assay on HT29 colon; 104% with SNB-75 CNS; 105% in the assay with SNB-19 CNS; 98.5% in the assay with U251 CNS; 81.4% in the assay on PC-3 prostate. Further, the growth with UACC-62 melanoma was 100%; with LOX IMVI melanoma it was 97.5%; in the assay on SK-MEL-28 melanoma, 109%; in the assay with SK-MEL-2 melanoma, 98.3%; with EKVX NSCLC it was 106%; in the assay on SN12C renal, 105%. The growth was 94.3% in the assay with UO-31 renal; 93% in the assay on ACHN renal; 112% with A498 renal; 81.6% in the assay on CCRF-CEM leukemia; 86.6% with MOLT-4 leukemia.
On to `O=c1[nH]c(N2CCC(Cc3ccccc3)CC2)nc2sc3c(c12)CCCC3`, for which the growth in the assay on HCT-15 colon is 101%; in the assay on HT29 colon, 83.8%; in the assay with SNB-75 CNS, 89.4%; in the assay with SNB-19 CNS, 106%; with U251 CNS it was 91.7%; in the assay with PC-3 prostate, 72.7%. Moreover, the growth in the assay with SK-MEL-5 melanoma was 102%; with LOX IMVI melanoma, 97.4%; in the assay with SK-MEL-28 melanoma, 115%; in the assay with EKVX NSCLC it was 99.5%; in the assay on SN12C renal, 103%; with UO-31 renal, 102%. The growth in the assay with TK-10 renal is 99%; in the assay on ACHN renal, 104%; in the assay on A498 renal it was 102%; with CCRF-CEM leukemia, 91.6%; in the assay with MOLT-4 leukemia it was 100%.
Take `COc1ccc2c(c1)[n+](=O)c(/C=C/C(=O)c1cc(OC)c(OC)c(OC)c1)c(C)n2[O-]`: the growth in the assay with HCT-15 colon is 11%; in the assay with HT29 colon, 47%; with SNB-75 CNS, 68.7%; with SNB-19 CNS it was 97%; in the assay on U251 CNS it was 53.7%; with PC-3 prostate it was 55.2%. For the same compound, the growth with UACC-62 melanoma is 63.8%; with LOX IMVI melanoma, 51.3%; with SK-MEL-28 melanoma, 71.6%; in the assay on SK-MEL-2 melanoma it was 56%; in the assay on EKVX NSCLC it was 71.3%; with SN12C renal, 40.5%. The growth in the assay with UO-31 renal was 49.1%; with TK-10 renal, 62.9%; in the assay on ACHN renal, 47.7%; with A498 renal, 99.3%; with CCRF-CEM leukemia, -25.9% (active).
In the case of `Nc1ccccc1-c1ccn[nH]1`, the growth is 85.2% in the assay with HCT-15 colon; 106% in the assay with HT29 colon; 61.9% in the assay on SNB-75 CNS; 97.4% in the assay with SNB-19 CNS; 96.7% in the assay on U251 CNS; 79.1% in the assay with PC-3 prostate. Moreover, the growth with SK-MEL-5 melanoma is 96.6%; in the assay on LOX IMVI melanoma it was 68.6%; in the assay on SK-MEL-28 melanoma it was 110%; with SK-MEL-2 melanoma, 83.5%; in the assay with EKVX NSCLC it was 87%; with SN12C renal it was 87.9%. For the same compound, the growth is 50.9% in the assay on UO-31 renal; 119% with TK-10 renal; 70.5% in the assay with ACHN renal; 68.4% in the assay on CAKI-1 renal; 103% with A498 renal; 97.4% in the assay with CCRF-CEM leukemia. Also, the growth with MOLT-4 leukemia is 98.7%.
As for `Oc1c(Cl)cc(Oc2cc(Cl)c(O)c(CN3CCOCC3)c2)cc1CN1CCOCC1`, the growth is 82.1% in the assay on HCT-15 colon; 105% in the assay on HT29 colon; 88.1% with SNB-75 CNS; 86.2% in the assay with SNB-19 CNS; 96.9% in the assay with U251 CNS; 81% with PC-3 prostate. Also, the growth was 66.8% in the assay on UACC-62 melanoma; 83.3% with LOX IMVI melanoma; 126% in the assay on SK-MEL-28 melanoma; 88.2% with SK-MEL-2 melanoma; 90.5% in the assay on EKVX NSCLC; 95.4% in the assay with SN12C renal. Besides, the growth with UO-31 renal is 71.1%; with TK-10 renal, 95.1%; with ACHN renal, 84.9%; in the assay with CAKI-1 renal, 78%; in the assay with CCRF-CEM leukemia it was 107%; in the assay with MOLT-4 leukemia, 80.4%.
With `O=[N+]([O-])c1ccc(N=Nc2c(Cl)cc(O)cc2Cl)cc1`, the growth in the assay with HCT-15 colon was -25.7% (active); with HT29 colon it was 8.53% (active); with SNB-75 CNS, -10.4% (active); in the assay with SNB-19 CNS it was 20.1%; in the assay with U251 CNS, 10%; in the assay with PC-3 prostate, 8.4% (active). In addition, the growth with UACC-62 melanoma is -44.1% (active); in the assay on LOX IMVI melanoma it was -12.7% (active); in the assay with SK-MEL-28 melanoma, 5.72% (active); in the assay on SK-MEL-2 melanoma it was -19.1% (active); in the assay with EKVX NSCLC it was 1.71% (active); with SN12C renal it was 0.728% (active). Besides, the growth in the assay on UO-31 renal is -31.5% (active); with TK-10 renal, 9.62% (active); with ACHN renal, 1.34% (active); with CCRF-CEM leukemia, 8.97% (active); in the assay with MOLT-4 leukemia, -19% (active).
